Experimental data published in PubChem BioAssay (NCATS).
Records with an inconclusive call do not appear. Activity calls are given as the source filed them. Calls come from the whole dose curve; as a rule, active = well fitted inhibition curve with a large enough effect; inconclusive = small, poorly fitted or top-dose-only effect; inactive = flat fitted curve, though single readings scatter.

How the values were obtained:
Test in all cases: qHTS profiling for inhibitors of Plasmodium falciparum proliferation (AID 504749); note: nearly all actives have a fitted effect of over 60% in size
Settings in all cases: P. falciparum in erythrocytes, SYBR Green DNA, 72 h; series mostly up to 28.7 µM
7G8 = test system: 7G8
Summary of the method: (§1)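 SYBR Green fluorescence (ex 485 nm, em 535 nm) reports parasite DNA after 72 h compound exposure of infected red cells at 0.3% parasitemia, 2.5% hematocrit; signal normalized to 0.29 uM artemisinin and vehicle wells.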

ATS95 = test system: ATS95
Summary of the method: as §1

CP201 = test system: CP201
Summary of the method: as §1

CP203 = test system: CP203
Summary of the method: as §1

CP215 = test system: CP215
Summary of the method: as §1

CP247 = test system: CP247
Summary of the method: as §1

CP260 = test system: CP260
Summary of the method: as §1

CP266 = test system: CP266
Summary of the method: as §1

CP291 = test system: CP291
Summary of the method: as §1

CP297 = test system: CP297
Summary of the method: as §1

CP325 = test system: CP325
Summary of the method: as §1

CP335 = test system: CP335
Summary of the method: as §1

DIV14 = test system: DIV14
Summary of the method: as §1

DIV17 = test system: DIV17
Summary of the method: as §1

DIV30 = test system: DIV30
Summary of the method: as §1

GB4 = test system: GB4
Summary of the method: as §1

ICS = test system: ICS
Summary of the method: as §1

P93_24 = test system: P93_24
Summary of the method: as §1

PAD = test system: PAD
Summary of the method: as §1

PC26 = test system: PC26
Summary of the method: as §1

Measured: Potency
Potency is the fitted concentration of half-maximal effect.

CC(C)C[C@@H](NC(=O)[C@@H](Cc1ccccc1)NC(=O)c1cnccn1)B(O)O
active: 7G8 39.8 nM | ATS95 112 nM | CP201 536 nM | CP203 338 nM | CP215 675 nM | CP247 126 nM | CP260 100 nM | CP266 379 nM | CP291 151 nM | CP297 379 nM | CP325 151 nM | CP335 107 nM | DIV14 601 nM | DIV17 426 nM | DIV30 338 nM | GB4 120 nM | ICS 44.7 nM | P93_24 158 nM | PAD 141 nM | PC26 338 nM

C=C[C@H]1CN2CCC1C[C@H]2[C@H](O)c1ccnc2ccc(OC)cc12 (stereo not given in full)
active: 7G8 224 nM | ATS95 794 nM | CP201 2130 nM | CP203 1690 nM | CP215 1200 nM | CP247 1260 nM | CP260 708 nM | CP266 1900 nM | CP291 1200 nM | CP297 1690 nM | CP325 1200 nM | CP335 849 nM | DIV14 757 nM | DIV17 757 nM | DIV30 953 nM | GB4 301 nM | ICS 282 nM | P93_24 1000 nM | PAD 891 nM | PC26 601 nM

CCCCN1CC(O)C(O)C(O)C1CO (stereo not given)
inactive: all assays above

C=CCn1c(=O)n(C2OC(CO)C(O)C2O)c2nc(N)[nH]c(=O)c21 (stereo not given)
inactive: all assays above

NC(C(=O)O)c1ccc(O)cc1 (stereo not given)
inactive: all assays above

O=C(O)CC(O)CC(O)/C=C/c1c(C2CC2)nc2ccccc2c1-c1ccc(F)cc1 (stereo not given)
inactive: all assays above

CCCC[C@H](O)c1ccccc1
inactive: all assays above

O=C1[C@@H]2C[C@@H]3C[C@H]1C[C@@](O)(C3)C2
inactive: all assays above

O=c1ccn(C2OC(COP(=O)(O)OC3C(CO)OC(n4ccc(=O)[nH]c4=O)C3O)C(O)C2O)c(=O)[nH]1 (stereo not given)
inactive: all assays above

CC(C)(C)C(=O)OCC(=O)C1CCC2C3CCC4=CC(=O)CCC4(C)C3CCC12C (stereo not given)
inactive: all assays above

CC[C@@H](C)C(N)C(=O)O (stereo not given in full)
inactive: all assays above

CO/N=C(/C(=O)N[C@@H]1C(=O)N2C(C(=O)O)=C(CSc3nc(C)c(CC(=O)O)s3)CS[C@H]12)c1csc(N)n1
inactive: all assays above

C=C1[C@@H]2CC[C@H](C2)C1(C)C
inactive: all assays above

CCN(CC)C(=O)Nc1ccc(OC[C@H](O)CNC(C)(C)C)c(C(C)=O)c1
inactive: all assays above

CCCCC/C(C=O)=C/c1ccccc1
inactive: all assays above

O=c1[nH]c(=O)n(C2C[C@H](O)[C@@H](CO)O2)cc1C(F)(F)F (stereo not given in full)
inactive: all assays above

CCN1CCN(C(=O)NC(C(=O)NC2C(=O)N3C(C(=O)O)=C(CSc4nnnn4C)CSC23)c2ccc(O)cc2)C(=O)C1=O (stereo not given)
inactive: all assays above

Cc1ccc(Nc2ncccc2C(=O)O)cc1C
inactive: all assays above

O=C1NC(=O)C2C3C=CC(C3)C12 (stereo not given)
inactive: all assays above

C[C@]12CC[C@@H]3c4ccc(O)cc4CC[C@H]3[C@@H]1C[C@H](O)C2O (stereo not given in full)
inactive: all assays above

O=C1CC[C@H](C(=O)N[C@@H]2C[C@H]2c2ccccc2)N1
inactive: all assays above

COC(c1ccccc1)(c1ccccc1)C(Oc1nc(C)cc(C)n1)C(=O)O (stereo not given)
inactive: all assays above

CC1(C)SC2C(NC(=O)C(C(=O)O)c3ccccc3)C(=O)N2C1C(=O)O (stereo not given)
inactive: all assays above
